# Results: ChEMBL document CHEMBL3988442, “University of Dundee, Small-Polar-MMV Screening Library” (2021)
# For some assays here: Results with a measured potency or affinity are listed apart.
# Columns and labels:
# Set-up in all cases: scale not given: direction of the effect not stated beside the values
# [1] = target: Protein translocase subunit SecA (Escherichia coli (strain K12)) (UniProt P10408); assay: Assay to Identify E. coli SecA ATPase Inhibitors; type: functional; settings: 30 µM
# [2] = target: T1, Ubiquitin-activating enzyme e1, putative (Leishmania donovani (strain BPK282A1)) (UniProt E9BSI1); assay: Leishmania donovani Ubiquitin Activating Enzyme (LdE1); type: functional; settings: 30 µM
# T1 sequence (whole entry): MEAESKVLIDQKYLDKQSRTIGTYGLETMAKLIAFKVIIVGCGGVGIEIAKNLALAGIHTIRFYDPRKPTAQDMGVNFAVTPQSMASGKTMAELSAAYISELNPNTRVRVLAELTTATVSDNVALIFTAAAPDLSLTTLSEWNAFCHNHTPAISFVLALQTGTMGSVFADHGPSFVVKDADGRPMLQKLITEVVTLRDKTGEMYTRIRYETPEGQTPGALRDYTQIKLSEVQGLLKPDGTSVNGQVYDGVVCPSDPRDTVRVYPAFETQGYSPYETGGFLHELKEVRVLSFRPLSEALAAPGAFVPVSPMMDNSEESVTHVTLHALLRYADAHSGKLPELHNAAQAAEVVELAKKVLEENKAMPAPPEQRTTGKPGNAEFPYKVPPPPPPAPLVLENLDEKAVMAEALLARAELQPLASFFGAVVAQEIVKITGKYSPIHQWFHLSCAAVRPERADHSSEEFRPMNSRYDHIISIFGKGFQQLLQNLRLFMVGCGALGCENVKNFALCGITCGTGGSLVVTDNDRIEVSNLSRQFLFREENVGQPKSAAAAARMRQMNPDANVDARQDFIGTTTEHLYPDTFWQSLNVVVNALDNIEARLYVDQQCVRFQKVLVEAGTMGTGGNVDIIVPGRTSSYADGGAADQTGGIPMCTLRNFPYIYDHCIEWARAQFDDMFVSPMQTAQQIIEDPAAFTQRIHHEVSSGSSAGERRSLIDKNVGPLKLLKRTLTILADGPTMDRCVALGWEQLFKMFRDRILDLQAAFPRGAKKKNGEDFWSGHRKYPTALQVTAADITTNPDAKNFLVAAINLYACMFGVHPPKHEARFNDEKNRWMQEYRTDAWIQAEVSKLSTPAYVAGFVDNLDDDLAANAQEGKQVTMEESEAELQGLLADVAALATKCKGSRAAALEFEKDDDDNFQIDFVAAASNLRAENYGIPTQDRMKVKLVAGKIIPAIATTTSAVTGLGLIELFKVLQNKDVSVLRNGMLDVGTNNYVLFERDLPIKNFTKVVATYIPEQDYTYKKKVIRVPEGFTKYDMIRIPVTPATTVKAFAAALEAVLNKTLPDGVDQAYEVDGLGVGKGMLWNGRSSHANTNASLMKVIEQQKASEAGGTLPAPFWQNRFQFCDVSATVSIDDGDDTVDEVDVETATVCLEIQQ
# [3] = target: AMP-activated protein kinase, AMPK (Homo sapiens) (UniProt P54646+O43741+P54619+Q9UGJ0+Q9Y478+Q13131+Q9UGI9); assay: AMP-dependent Kinase enzyme assay. An in vitro enzyme assay that detects ADP turnover that is directly proportional to AMPK activity. This uses naive AMPK that is activated during the assay with MK-8722; type: functional; settings: 30 µM
# [4] = target: Sialic acid-binding Ig-like lectin 9 (Homo sapiens) (UniProt Q9Y336); assay: Hs-Siglec9 ALPHAscreen SOP 20170721; settings: 10 µM
# Trypanosoma cruzi = assay: Trypanosoma cruzi phosphomannomutase and mannose-1-phosphate guanylyltransferase assay; type: functional; settings: 10 µM
# [5] = target: T2, Arginase-2, mitochondrial (Homo sapiens) (UniProt P78540); assay: in vitro enzyme assay to detect the production of urea directly proportional to the activity of Arginase II; type: functional; settings: 33.3 µM; note: in the data most compounds retested in dose-response had high values
# T2 sequence (whole entry): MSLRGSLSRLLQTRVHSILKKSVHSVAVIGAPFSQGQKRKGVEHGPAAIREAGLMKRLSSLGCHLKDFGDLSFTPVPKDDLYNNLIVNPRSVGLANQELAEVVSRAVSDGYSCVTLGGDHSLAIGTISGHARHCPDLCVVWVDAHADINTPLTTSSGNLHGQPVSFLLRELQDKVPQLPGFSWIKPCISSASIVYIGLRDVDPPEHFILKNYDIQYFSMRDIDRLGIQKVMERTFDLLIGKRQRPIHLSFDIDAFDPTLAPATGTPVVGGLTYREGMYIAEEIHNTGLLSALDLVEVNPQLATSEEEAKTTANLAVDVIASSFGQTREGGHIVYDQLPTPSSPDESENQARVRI
# [6] = target: T3, Proteasome subunit beta (Trypanosoma cruzi) (UniProt O96673); assay: Trypanosoma cruzi proteasome chymotrypsin-like activity (TcProtChymo) assay.; note: in the data most compounds retested in dose-response had high values; type: functional; settings: 9.37 µM
# T3 sequence (whole entry): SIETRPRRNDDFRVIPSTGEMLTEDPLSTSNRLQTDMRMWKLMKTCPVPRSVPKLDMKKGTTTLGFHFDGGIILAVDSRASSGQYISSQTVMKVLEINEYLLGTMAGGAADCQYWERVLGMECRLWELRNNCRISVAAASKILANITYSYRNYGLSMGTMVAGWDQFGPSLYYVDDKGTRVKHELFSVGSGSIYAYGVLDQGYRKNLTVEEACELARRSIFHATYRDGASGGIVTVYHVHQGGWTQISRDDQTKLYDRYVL
# Homo sapiens = organism: Homo sapiens; assay: To identify inhibition of the IFN signalling (Jak-Stat) pathway via expression of an eGFP reporter gene under the control of an IFN-stimulated response element (ISRE) containing MxA promoter.; type: functional; settings: 30 µM
# [7] = target: T4, Tyrosyl-tRNA synthetase, putative (Trypanosoma cruzi (strain CL Brener)) (UniProt Q4DSP6); assay: Trypanosoma cruzi tyrosyl tRNA synthetase (TcYRS) _High Tyrosine SOP; type: functional; settings: 30 µM; note: in the data most compounds retested in dose-response had high values
# T4 sequence (whole entry): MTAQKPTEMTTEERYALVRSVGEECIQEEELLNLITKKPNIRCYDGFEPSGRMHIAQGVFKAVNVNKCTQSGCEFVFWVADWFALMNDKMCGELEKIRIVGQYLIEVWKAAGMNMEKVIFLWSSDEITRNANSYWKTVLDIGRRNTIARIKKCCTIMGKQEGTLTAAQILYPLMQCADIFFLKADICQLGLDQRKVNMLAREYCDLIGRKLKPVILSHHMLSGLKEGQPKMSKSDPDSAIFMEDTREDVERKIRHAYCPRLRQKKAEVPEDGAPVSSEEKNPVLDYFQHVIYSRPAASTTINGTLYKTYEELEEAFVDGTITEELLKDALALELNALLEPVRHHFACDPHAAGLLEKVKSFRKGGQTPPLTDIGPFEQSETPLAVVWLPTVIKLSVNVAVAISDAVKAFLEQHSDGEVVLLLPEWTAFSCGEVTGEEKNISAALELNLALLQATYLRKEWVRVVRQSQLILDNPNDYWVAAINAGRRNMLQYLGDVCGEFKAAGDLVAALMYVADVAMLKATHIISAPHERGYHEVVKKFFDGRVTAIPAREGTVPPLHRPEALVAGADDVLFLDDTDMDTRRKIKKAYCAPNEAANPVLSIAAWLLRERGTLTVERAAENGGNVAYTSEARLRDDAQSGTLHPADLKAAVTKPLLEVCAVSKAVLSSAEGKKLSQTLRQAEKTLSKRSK
# [8] = target: T4, Tyrosyl-tRNA synthetase, putative (Trypanosoma cruzi (strain CL Brener)); assay: Trypanosoma cruzi tyrosyl tRNA synthetase (TcYRS) SOP; type: functional; settings: 30 µM
# [9] = target: Chromo domain-containing protein 1 (Saccharomyces cerevisiae (strain ATCC 204508 / S288c) (Baker's yeast)) (UniProt P32657); assay: ScCHD-1 Enzyme Inhibition Assay; type: functional; settings: 30 µM; note: in the data most compounds retested in dose-response had high values
# Sequence of Chromo domain-containing protein 1 (Saccharomyces cerevisiae (strain ATCC 204508 / S288c) (Baker's yeast)) (P32657 whole entry, the tested form may be a part): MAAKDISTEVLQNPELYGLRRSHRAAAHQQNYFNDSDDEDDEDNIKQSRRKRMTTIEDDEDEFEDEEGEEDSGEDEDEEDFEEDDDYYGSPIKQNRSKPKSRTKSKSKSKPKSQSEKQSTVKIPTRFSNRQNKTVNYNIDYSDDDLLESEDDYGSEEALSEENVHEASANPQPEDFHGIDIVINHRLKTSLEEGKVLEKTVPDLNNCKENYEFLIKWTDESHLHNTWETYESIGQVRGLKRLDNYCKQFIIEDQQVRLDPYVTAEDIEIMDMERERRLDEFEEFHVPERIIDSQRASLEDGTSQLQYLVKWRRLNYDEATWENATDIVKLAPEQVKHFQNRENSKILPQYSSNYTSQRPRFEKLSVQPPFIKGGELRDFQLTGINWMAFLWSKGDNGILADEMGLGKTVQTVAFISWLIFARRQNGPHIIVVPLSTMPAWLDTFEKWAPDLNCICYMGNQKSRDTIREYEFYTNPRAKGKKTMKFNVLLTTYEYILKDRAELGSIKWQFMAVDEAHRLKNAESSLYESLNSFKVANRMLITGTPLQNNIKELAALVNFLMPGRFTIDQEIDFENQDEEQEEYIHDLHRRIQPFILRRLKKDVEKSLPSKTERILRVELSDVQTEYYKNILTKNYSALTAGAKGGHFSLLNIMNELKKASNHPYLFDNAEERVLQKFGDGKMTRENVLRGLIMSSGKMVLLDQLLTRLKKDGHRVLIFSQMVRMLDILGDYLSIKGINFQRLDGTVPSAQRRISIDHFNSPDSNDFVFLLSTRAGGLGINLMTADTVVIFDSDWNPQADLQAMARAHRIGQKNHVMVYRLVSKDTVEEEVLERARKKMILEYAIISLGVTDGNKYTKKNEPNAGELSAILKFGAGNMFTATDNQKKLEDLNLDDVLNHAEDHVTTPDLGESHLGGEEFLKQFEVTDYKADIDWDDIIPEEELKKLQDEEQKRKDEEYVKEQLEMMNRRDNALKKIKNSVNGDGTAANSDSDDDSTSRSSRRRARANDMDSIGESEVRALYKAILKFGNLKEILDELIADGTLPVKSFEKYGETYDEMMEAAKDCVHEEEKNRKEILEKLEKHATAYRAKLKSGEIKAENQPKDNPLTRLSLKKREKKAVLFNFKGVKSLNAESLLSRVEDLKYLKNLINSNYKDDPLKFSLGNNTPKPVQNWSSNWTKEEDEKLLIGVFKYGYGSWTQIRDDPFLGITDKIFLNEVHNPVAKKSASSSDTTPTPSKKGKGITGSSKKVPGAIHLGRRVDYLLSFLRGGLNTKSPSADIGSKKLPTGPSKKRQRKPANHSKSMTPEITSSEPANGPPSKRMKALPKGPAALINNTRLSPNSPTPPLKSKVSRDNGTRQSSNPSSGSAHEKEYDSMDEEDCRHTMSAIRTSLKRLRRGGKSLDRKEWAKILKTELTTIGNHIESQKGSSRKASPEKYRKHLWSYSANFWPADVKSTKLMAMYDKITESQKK
# Sequence of Sialic acid-binding Ig-like lectin 9 (Homo sapiens) (Q9Y336 whole entry): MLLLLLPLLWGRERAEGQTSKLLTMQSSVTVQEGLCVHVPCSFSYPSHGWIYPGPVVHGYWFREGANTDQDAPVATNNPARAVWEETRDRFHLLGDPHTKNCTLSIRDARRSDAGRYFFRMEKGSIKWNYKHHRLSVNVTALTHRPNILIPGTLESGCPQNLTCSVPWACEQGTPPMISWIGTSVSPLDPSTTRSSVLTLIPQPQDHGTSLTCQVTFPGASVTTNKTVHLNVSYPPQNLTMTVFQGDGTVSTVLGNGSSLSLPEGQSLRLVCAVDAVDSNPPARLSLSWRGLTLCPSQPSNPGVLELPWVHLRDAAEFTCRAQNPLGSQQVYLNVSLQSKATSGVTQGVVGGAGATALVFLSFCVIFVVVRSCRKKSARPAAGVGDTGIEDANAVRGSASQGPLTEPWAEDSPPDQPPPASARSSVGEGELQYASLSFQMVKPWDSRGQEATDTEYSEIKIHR
# Sequence of Protein translocase subunit SecA (Escherichia coli (strain K12)) (P10408 whole entry): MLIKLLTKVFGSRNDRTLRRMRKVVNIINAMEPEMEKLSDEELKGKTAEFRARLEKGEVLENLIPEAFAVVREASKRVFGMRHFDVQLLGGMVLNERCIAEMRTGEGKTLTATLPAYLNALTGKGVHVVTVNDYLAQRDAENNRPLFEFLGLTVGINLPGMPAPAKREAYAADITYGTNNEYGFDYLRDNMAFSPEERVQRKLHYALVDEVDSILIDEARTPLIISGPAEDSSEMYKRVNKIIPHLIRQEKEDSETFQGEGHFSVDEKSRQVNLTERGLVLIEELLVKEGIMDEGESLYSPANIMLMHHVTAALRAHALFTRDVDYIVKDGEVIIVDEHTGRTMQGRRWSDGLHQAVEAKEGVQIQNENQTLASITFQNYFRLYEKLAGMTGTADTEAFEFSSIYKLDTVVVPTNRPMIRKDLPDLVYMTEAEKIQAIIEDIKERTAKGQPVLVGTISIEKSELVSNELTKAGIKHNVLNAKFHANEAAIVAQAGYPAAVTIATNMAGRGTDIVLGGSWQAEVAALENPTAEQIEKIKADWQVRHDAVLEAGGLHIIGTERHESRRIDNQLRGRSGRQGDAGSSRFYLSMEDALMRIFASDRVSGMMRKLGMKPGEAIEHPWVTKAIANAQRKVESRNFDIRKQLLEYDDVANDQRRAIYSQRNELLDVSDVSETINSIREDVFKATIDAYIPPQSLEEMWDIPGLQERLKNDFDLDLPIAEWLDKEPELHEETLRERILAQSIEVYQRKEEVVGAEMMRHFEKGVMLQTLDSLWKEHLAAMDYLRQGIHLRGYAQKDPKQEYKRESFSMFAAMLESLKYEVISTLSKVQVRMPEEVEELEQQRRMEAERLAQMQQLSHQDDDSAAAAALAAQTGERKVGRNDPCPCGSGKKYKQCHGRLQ
Compound,Percent Effect [1],Percent Effect [2],Percent Effect [3],Percent Effect [4],Percent Effect (Trypanosoma cruzi),Percent Effect [5],Percent Effect [6],Percent Effect (Homo sapiens),Percent Effect [7],Percent Effect [8],Percent Effect [9]
CN(Cc1ccsc1)C(=O)Nc1ccc(S(C)(=O)=O)nc1,-2.7%,22.8%,-11.6%,-5.34%,4.63%,-3.04%,10.6%,5.01%,9.36%,24.1%,-6.57%
COCC1CN(C(=O)c2ccoc2C)Cc2nccn2C1 (stereo not given),-6.75%,0%,10.2%,-5.59%,-6.3%,0.233%,2.03%,12.3%,-3.19%,1.28%,-4.85%
Cc1nc(C)c(CNC(=O)NC(c2nnc3n2CCC3)C(C)C)s1 (stereo not given),-6.15%,0%,-0.521%,1.26%,-4.1%,-2.08%,12.8%,8.88%,5.94%,11%,-0.921%
O=C(NCc1ccco1)[C@H]1C[C@@H]2CCN(c3ccncn3)C[C@@H]2O1,-3.35%,10.7%,1.73%,2.91%,6.56%,-56.5%,16.9%,-18.7%,6.25%,17.5%,-5.87%
Cn1cnc2c1C(COCC1CC1)CN(C(=O)Cc1ccsc1)C2 (stereo not given),-4.47%,10.4%,-8.29%,8.48%,6.02%,-8.39%,7.14%,9.25%,2.12%,6.41%,84.8%
Cn1ccnc1COc1ccc(CN2CCN(CCO)CC2)cc1,-4.05%,20.8%,-12.5%,-0.317%,-3.18%,-3.2%,5.07%,29.4%,10.7%,2.44%,-9.14%
COc1nc(C)c(C(=O)N(C)Cc2nc(-c3ccccn3)no2)s1,-2.52%,13.3%,-11.2%,4.23%,4.97%,-3.65%,18.3%,-0.294%,6.01%,13.6%,-0.207%
CCCn1ccc2ccc(NC(=O)N(C)CCOC)cc21,-1.73%,-10.5%,-6.25%,4.31%,-4.58%,1.18%,9.3%,-9.53%,1.06%,5.2%,-2.86%
CC(C)(C)c1noc(CN2CCN(C(=O)c3cccs3)CC2)n1,-2.39%,10.4%,4.2%,-5.86%,-4.68%,4.27%,10.3%,19.4%,7.77%,14.6%,-7.8%
CN(Cc1ccsc1)C(=O)c1cccc(NS(C)(=O)=O)c1,-5.08%,20.8%,-4.59%,10.4%,4.12%,-6.41%,3.72%,14.4%,8.74%,24.4%,-8.96%
